# Test results from PubChem BioAssay (NCI).
# About 83,000 compounds went through this panel and 20% of them were active in at least one assay; those are over-represented in the sample as a whole.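 Note: values are percent growth. 100 is the growth of untreated cells, values between 100 and 0 indicate rising inhibition; between -100 and 0 indicates cell death.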 Values without a mark were called inactive. Activity calls are given as the source filed them. Rule for the calls: active = growth percent below 10; inactive = the rest.
# Tests used:
# Test in all cases: NCI-60 one-dose screen, 48 h (100 = growth as untreated, 0 = no growth, -100 = all killed)
# Settings in all cases: 10 µM unless noted
# NCI-H23 lung = test system: NCI-H23 lung
# NCI-H322M lung = test system: NCI-H322M lung
# HOP-62 NSCLC = test system: HOP-62 NSCLC
# NCI-H460 lung = test system: NCI-H460 lung
# HOP-92 NSCLC = test system: HOP-92 NSCLC
# NCI-H522 lung = test system: NCI-H522 lung
# A549/ATCC NSCLC = test system: A549/ATCC NSCLC
# 786-0 renal = test system: 786-0 renal
# COLO 205 colon = test system: COLO 205 colon
# NCI-H226 lung = test system: NCI-H226 lung
Structure (SMILES),growth (NCI-H23 lung),growth (NCI-H322M lung),growth (HOP-62 NSCLC),growth (NCI-H460 lung),growth (HOP-92 NSCLC),growth (NCI-H522 lung),growth (A549/ATCC NSCLC),growth (786-0 renal),growth (COLO 205 colon),growth (NCI-H226 lung)
Nc1c(C(=O)Nc2cccc3c2OCCO3)sc2nc3c(cc12)CN(Cc1ccccc1)CC3,85.4%,94.3%,72.5%,53.4%,83.4%,29.3%,79.3%,87.1%,90.9%,–
C[C@]12C[C@@H](c3ccoc3)OC(=O)[C@@H]1CC[C@]1(C)[C@@H]2CC[C@@H](O)[C@]1(C)O,76.1%,99.2%,49.4%,50.1%,54.2%,55.5%,49.5%,84%,40.9%,–
O=C(/C=C/c1ccc(Cl)cc1)c1ccc(O)c(CN2CCN(c3cc4c(cc3F)c(=O)c(C(=O)O)cn4C3CC3)CC2)c1,51.7%,72.8%,49.8%,70.7%,40.8%,45.2%,50%,55.1%,136%,–
COc1cc(NCCCCN=C(N)N)c2ncccc2c1,13.9%,73.5%,80.9%,104%,68.8%,-9.41% (active),86.8%,91.6%,82.6%,–
COc1ccc(-c2cc(C(=O)N=Nc3c(O)[nH]c4ccccc34)no2)cc1,101%,103%,91.6%,102%,100%,82.4%,107%,104%,111%,–
CN1CCOCCOCCOc2ccccc2NC(=O)c2nc(cnc2N)-c2ccc(cc2)S1(=O)=O,–,36.8%,92.4%,34.3%,95.5%,43.9%,49.8%,18%,27.9%,101%
Oc1ccccc1/C=N/Nc1ccc2ccccc2n1,45%,31.2%,57.3%,27.2%,70.9%,-9.13% (active),44%,65.3%,31.2%,–
COc1cc(/C=N/N(C)C)ccc1O,105%,99.1%,91.4%,105%,-18.7% (active),87.7%,84.1%,109%,108%,–
O=C(Cc1ccccc1)c1ccc(Cl)cc1,95.4%,108%,100%,109%,104%,93.8%,69.3%,94.5%,125%,–
Clc1ccc(-c2nnc(COc3ccccc3Cl)o2)cc1,80.6%,76.9%,61.3%,82.9%,49.2%,70.9%,58.3%,23.3%,90.8%,–
CN(C)C(=O)c1cc2cnc(Nc3ccc(-c4csc5c(=O)cc(N6CCNCC6)oc45)cc3)nc2n1C1CCCC1,0.906% (active),23%,21.4%,7.5% (active),31.3%,46.5%,2.05% (active),7.89% (active),11%,–
COc1ccc(Cl)cc1Nc1nc(C(F)(F)F)ccc1C(=O)N/N=C/c1cccnc1,41.5%,59%,54%,33.6%,56.8%,29.3%,58.7%,18.7%,44.5%,–
Nc1ccc2c(c1)C(=O)NC2=O,91.7%,108%,93.1%,103%,151%,99.3%,105%,110%,106%,–
CC(C)(C)n1cc(-c2ccnc(NCCNS(=O)(=O)c3ccccc3)c2)c(-c2cccc(O)c2)n1,70.3%,78.1%,82.5%,36.7%,77.8%,57.7%,47.1%,18.5%,6.61% (active),–
COc1cccc2c1C(=O)c1c(O)c3c(c(O)c1C2=O)C[C@@](O)(/C(C)=N/NC(=O)c1ccc(Cl)cc1)C[C@@H]3OC1CC(N)C(O)C(C)O1 (stereo partly specified),-39.7% (active),-35.3% (active),-17% (active),-21.8% (active),-6.16% (active),-70.1% (active),-32.8% (active),-6.44% (active),-81.4% (active),–
CCN(CC)CCCC(C)Nc1ccnc2c(OC)cccc12 (stereo unspecified),106%,–,108%,125%,130%,104%,106%,113%,114%,–
O=S(=O)(NCCCNc1cc(-c2cn(-c3ccccc3)nc2-c2cccc(O)c2)ccn1)c1ccccc1,65.9%,60.4%,77.3%,39%,45.2%,52.5%,35.8%,13.1%,-12.1% (active),–
Cc1cc(=O)oc2cc(Oc3nc(-c4cccs4)cn4c(-c5cccs5)cnc34)ccc12,56.6%,89.4%,59%,50.5%,7.71% (active),74.6%,58.5%,–,75%,–
OCCNCCNc1c2ccccc2nc2ccccc12,64.8%,52.7%,60.7%,54.6%,81.1%,41.6%,98.2%,84.9%,47.9%,–
COc1cc(C2CC(=O)Nc3c2c(C)nn3-c2nc3ccccc3[nH]2)cc(OC)c1OC (stereo unspecified),99.6%,103%,104%,100%,89.8%,94%,97.7%,110%,116%,–
CCCCCCCCCc1cc(CN2CCCCC2)c(O)c(CN2CCCCC2)c1,–,88.4%,78.4%,49.1%,12.7%,49.2%,61.9%,–,64.3%,75.9%
COc1cc(NCCCCN=C(N)NC(N)=NC(C)C)c2ncccc2c1,–,33.6%,75.3%,74.4%,33.7%,-6.15% (active),98.9%,106%,-18.5% (active),94.3%
COc1cc(C2CC(=O)Nc3c2cnn3Cc2ccco2)cc2c1OCCO2 (stereo unspecified),–,82.5%,88.3%,76.6%,109%,44.4%,80.6%,98%,81.2%,92.4%
C=C1CCC2C3(C)COC(C)(C)OC3CCC2(C)C1C/C=C1/C(=O)OCC1OC(C)=O (stereo unspecified),–,100%,112%,–,123%,-88.7% (active),61.7%,48.5%,-0.595% (active),50.3%
CCc1ccccc1NC(=O)c1sc2nc3c(cc2c1N)C(=O)CCC3,–,46.3%,35.5%,6.42% (active),84.8%,-11.6% (active),21.5%,35.1%,-7.87% (active),67.3%
Cc1nc2nc(N)nc(N)c2nc1C,–,95.1%,88.6%,108%,87.3%,89.8%,102%,98.4%,117%,94.6%
Cc1ccc2c(c1)C(=O)/C(=C/c1ccc(OCC(=O)c3ccccc3)cc1)O2,–,108%,87.5%,108%,66.8%,89.2%,81.6%,86.8%,107%,69.4%
NC1=CC(=O)C(=O)c2ccccc21,–,102%,98.2%,–,106%,80.6%,112%,92.8%,117%,98.1%
CC(C)c1c(C(=O)Nc2ccccc2)c(-c2ccccc2)c(-c2ccc(F)cc2)n1CC[C@@H]1CC=CC(=O)O1,–,58.6%,12.4%,5.24% (active),-24.5% (active),-33.4% (active),-9.24% (active),-26.2% (active),-49.9% (active),39.7%
